Assay results from PubChem BioAssay (NCI).
This is part of a sample that, as a whole, favours compounds with a hit. Of some 79,000 tested, about 15% had one in any assay. Values without a mark were called inactive. Active and inactive are the calls of the source. Cut-off read from the data, not from the text of the source: active = growth inhibition above about 70%; inactive = the rest.

Tests used:
[1] = NCI Yeast Anticancer Drug Screen. Data for the rad50 strain (AID 155);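 note: 0% = growth of vehicle-only cultures of the same strain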; conditions: S. cerevisiae rad50 strain growth inhibition, active compounds read high
Summary of the method: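 Cells are treated with compound, grown, and their growth is then scored against vehicle-only cultures of the same repair-deficient yeast strain.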

[2] = NCI Yeast Anticancer Drug Screen. Data for the mec2-1 strain (AID 157); conditions: S. cerevisiae mec2-1 strain, active compounds read high
Summary of the method: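 Strain: mec2-1 (DNA repair/cell cycle alteration). Compound exposure, then growth measured; inhibition expressed relative to vehicle.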

[3] = NCI Yeast Anticancer Drug Screen. Data for the sgs1 mgt1 strain (AID 161);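 note: 0% = growth of cultures given vehicle only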; conditions: S. cerevisiae sgs1 mgt1 strain, active compounds read high
Summary of the method: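 Inhibition of yeast growth, normalised to vehicle-treated controls, is reported for a strain bearing genetic alterations in DNA damage repair.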

[4] = NCI Yeast Anticancer Drug Screen. Data for the cln2 rad14 strain (AID 165);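 note: 0% = growth equal to vehicle treated cultures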; conditions: S. cerevisiae cln2 rad14 strain, active compounds read high
Summary of the method: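 Compounds are applied to the cln2 rad14 yeast strain, and growth is then compared with that of vehicle-treated cultures to give inhibition.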

[5] = NCI Yeast Anticancer Drug Screen. Data for the bub3 strain (AID 167); conditions: S. cerevisiae bub3 mutant strain, active compounds read high
Summary of the method: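 Part of a panel of yeast mutants defective in DNA damage repair or cell cycle regulation. Each strain is grown with compound, and inhibition is calculated relative to solvent-treated cultures.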

[6] = NCI Yeast Anticancer Drug Screen. Data for the mlh1 rad18 strain (AID 175); conditions: S. cerevisiae mlh1 rad18 strain growth inhibition, active compounds read high
Summary of the method: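 Read-out is yeast growth inhibition, calculated against vehicle-only controls. The compound was applied to a strain engineered with DNA damage repair alterations.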

[7] = at 5.0 µM (retest, dose inferred, filed as 0.5)
[8] = at 50.0 µM (retest, dose inferred, filed as 5.0)

SMILES | growth inhibition [1, 7] | growth inhibition [1, 8] | growth inhibition ([1]; at 50.0 µM) | growth inhibition [2, 7] | growth inhibition [2, 8] | growth inhibition ([2]; at 50.0 µM) | growth inhibition [3, 7] | growth inhibition [3, 8] | growth inhibition ([3]; at 50.0 µM) | growth inhibition [4, 7] | growth inhibition [4, 8] | growth inhibition ([4]; at 50.0 µM) | growth inhibition [5, 7] | growth inhibition [5, 8] | growth inhibition ([5]; at 50.0 µM) | growth inhibition [6, 7] | growth inhibition [6, 8] | growth inhibition ([6]; at 50.0 µM)
Clc1nc(Cl)c(Cc2ccccc2)c(Cl)n1 | 43% | 97% (active) | 91% (active) | 50% | 99% (active) | 93.4% (active) | 38% | 100% (active) | 90.7% (active) | 34% | 94% (active) | 89.2% (active) | 49% | 99% (active) | 87.2% (active) | 78% (active) | 97% (active) | 88.5% (active)
c1ccc2sc(SSN3CCOCC3)nc2c1 | 78% (active) | 99% (active) | 94.4% (active) | 28% | 98% (active) | 89.2% (active) | 18% | 99% (active) | 66.8% | 76% (active) | 97% (active) | 96.3% (active) | 64% | 98% (active) | 86.4% (active) | 34% | 99% (active) | 94% (active)
C/C(=N\NS(=O)(=O)c1ccc(C)cc1)c1cc2ccccc2n1C | 0% | 85% (active) | 74.9% (active) | -24% | 65% | 44.2% | -17% | 82% (active) | 63.2% | -5% | 92% (active) | 78.5% (active) | 31% | 93% (active) | 60.7% | 3% | 86% (active) | 65.2%
O=C(CCc1ccccc1)OCC1OC(OC(=O)CCc2ccccc2)C(OC(=O)CCc2ccccc2)C(OC(=O)CCc2ccccc2)C1OC(=O)CCc1ccccc1 (configuration not stated) | 1% | 4% | 25.6% | 0% | -2% | 21.4% | -3% | -22% | 19.7% | 0% | -1% | -0.4% | 2% | 1% | -6.35% | -3% | 3% | 45.4%
Nc1c(NCc2ccccc2)ccc2ncccc12 | -10% | 93% (active) | 95.2% (active) | -17% | 97% (active) | 93.4% (active) | -7% | 94% (active) | 93.2% (active) | -7% | 71% (active) | 96.4% (active) | 2% | 93% (active) | 98% (active) | 6% | 96% (active) | 98.1% (active)
O=C(OCC1CCCO1)N(c1ccccc1)c1ccccc1 (configuration not stated) | 12% | -5% | 23.1% | 15% | 21% | 24.3% | 18% | 20% | 46.9% | 30% | 21% | -11.4% | 0% | 16% | 2% | 16% | 40% | 37.7%
COC(=O)c1nnc(C(=O)OC)c2c1[nH]c1ccccc12 | 4% | 77% (active) | 79% (active) | 2% | 48% | 28.4% | 2% | 50% | 55.3% | -2% | 11% | 10.6% | 0% | 37% | 42.9% | -3% | 52% | 40.1%
COc1cc(C2CC(=O)c3ccccc3O2)ccc1O (configuration not stated) | 0% | 98% (active) | 89% (active) | 10% | 99% (active) | 92.7% (active) | 17% | 98% (active) | 92.2% (active) | -16% | 97% (active) | 88.7% (active) | 26% | 97% (active) | 90.7% (active) | 15% | 98% (active) | 89.5% (active)
CC[C@@]1(O)C[C@H](OC2CC(N(C)C)C(OC3CC(O)C(OC4CCC(=O)C(C)O4)C(C)O3)C(C)O2)c2c(cc3c(c2O)C(=O)c2c(O)cccc2C3=O)[C@H]1C(=O)OC (some centres not stated) | 95% (active) | 97% (active) | 91.2% (active) | 98% (active) | 99% (active) | 92.8% (active) | 92% (active) | 97% (active) | 91.9% (active) | 92% (active) | 98% (active) | 89.2% (active) | 95% (active) | 98% (active) | 91.8% (active) | 97% (active) | 98% (active) | 92% (active)
